Screening results as filed in PubChem BioAssay.
Only a selection was taken, and hits are over-represented in it overall.
nsP2pro inh: CHIKV nsP2 protease inhibition, primary qHTS; FRET peptide cleavage, nsP2pro, fluorescence 1 h; Potency, µM (titrated, usually from 24.9 µM), for inactives: at the highest dose activity change, negative = inhibition, usual class: inhibitors; 31,000 compounds, 1.1% hits; AID 1964107; further: nearly all actives have a fitted effect of over 60% in size
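FRET cleavage of 2.5 uM peptide 2 by 150 nM CHIKV protease domain at pH 8.0 (Tris, Tween 20). Compounds at 7 concentrations (up to 25 uM) preincubated 15 min. Fluorescence read after 1 h at room temperature.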
CHIKV nsP2 cell: secondary cell-based test for CHIKV nsP2 protease inhibitors | AID 1964100 | cell-based CHIKV nsP2 protease reporter assay | Potency, µM (doses to about 51.1 µM), inactives show top-dose activity change, negative = inhibition, usual class: inhibitors | 450 compounds, 10% hits | shares compounds with nsP2pro inh; further: nearly all actives have a fitted effect of over 70% in size
NSP2 full ctr: inhibits full-length CHIKV NSP2 enzyme; AID 1964101; 410 compounds, 39% hits; Full-length CHIKV NSP2 protease enzymatic counterscreen; Potency, µM (titrated, usually from 50.7 µM), for inactives: at the highest dose activity change, negative = inhibition, actives largely listed as inhibitors; shares compounds with nsP2pro inh; further: nearly all actives have a fitted effect of over 65% in size
Furin counter: inhibits human furin in a CHIKV nsP2 protease selectivity counterscreen; Potency, µM (top dose mostly 50.6 µM), for the others: at the top dose activity change, negative = inhibition, actives largely listed as inhibitors; AID 1964102; Recombinant human furin enzymatic counterscreen, fluorogenic substrate; shares compounds with nsP2pro inh; 410 compounds, 6% hits
nsP2 NS23 pep: blocks CHIKV nsP2 protease cleavage of endogenous NS2/3 peptide | shares compounds with nsP2pro inh | Purified CHIKV nsP2 protease, endogenous NS2/3 peptide cleavage | Potency, µM (series often up to 51 µM), for inactives: at the top dose activity change, negative = inhibition, usual class: inhibitors | 410 compounds, 34% hits | AID 1964103; further: nearly all actives have a fitted effect of over 55% in size
Papain cs: papain protease inhibition, counterscreen for nsP2pro inhibitors. shares compounds with nsP2pro inh. purified papain protease activity, enzymatic inhibition. Potency, µM (top dose mostly 51 µM), without a hit: at the highest dose activity change, negative = inhibition, most hits filed as inhibitors. 410 compounds, 5% hits
Target sequence (P00784 whole entry, looked up): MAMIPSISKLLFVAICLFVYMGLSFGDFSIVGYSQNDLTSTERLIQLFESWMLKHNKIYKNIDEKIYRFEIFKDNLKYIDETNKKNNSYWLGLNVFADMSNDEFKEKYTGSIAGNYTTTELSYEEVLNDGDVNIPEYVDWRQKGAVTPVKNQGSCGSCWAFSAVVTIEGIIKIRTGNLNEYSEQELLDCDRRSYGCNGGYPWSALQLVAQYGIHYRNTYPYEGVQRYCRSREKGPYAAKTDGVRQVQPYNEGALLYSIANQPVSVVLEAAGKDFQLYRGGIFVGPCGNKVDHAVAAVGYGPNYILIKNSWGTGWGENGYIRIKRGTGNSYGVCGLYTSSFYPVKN
nsP2pro confirm: CHIKV nsP2 protease inhibition, confirmatory qHTS; shares compounds with nsP2pro inh; 410 compounds, 43% hits; Potency, µM (titrated, usually from 25.5 µM), without a hit: at the highest dose activity change, negative = inhibition, actives largely listed as inhibitors; CHIKV nsP2 protease enzymatic activity, qHTS; further: nearly all actives have a fitted effect of over 75% in size
HCV NS3 counter: inhibits HCV NS3/4A protease in an nsP2pro selectivity counterscreen; HCV NS3/4A protease biochemical counterscreen; shares compounds with nsP2pro inh; AID 1964106; 410 compounds, 20% hits; Potency, µM (top dose mostly 50.9 µM), most hits filed as inhibitors; further: nearly all actives have a fitted effect of over 55% in size
Numbers without * were called inactive; i = inactive; u = inconclusive; ! = not active in a repeat; [ ] = dose if it differs, or a comment. The call rests on the fitted dose curve. On the % scale 0 is the no-effect control and ±100 the full control effect; potency means the concentration at half of the fitted maximal effect.

SMILES	nsP2pro inh	others
c1c(C2CC2)nnn1C1CNC1	8.91µM*	CHIKV nsP2 cell=15.0%;NSP2 full ctr=-18.2%;Furin counter=-25.1%;nsP2 NS23 pep=u;Papain cs=-1.4%;nsP2pro confirm=u;HCV NS3 counter=u
O=C(O)[C@H]1O[C@@H](Oc2cc3oc(-c4ccc(O)cc4)cc(=O)c3c(O)c2O)[C@H](O)[C@@H](O)[C@@H]1O	-11.9%
C[C@H](Oc1cc(-n2cnc3ccc(CN4CCN(C)CC4)cc32)sc1C(N)=O)c1ccccc1C(F)(F)F	80.4%
O=C(Nc1cncc(Cc2ccccc2)c1)c1ccc(-c2cccc([N+](=O)[O-])c2)o1	-11.9%
OCc1ccnc(NC(=S)N2CCN(c3cccc(C(F)(F)F)c3)CC2)c1	i
Nc1ncnc2c1ncn2[C@@H]1O[C@H](CSCC[C@H](N)C(=O)O)[C@@H](O)[C@H]1O	-17.7%
c1nc(NCCC2CCCO2)c2cc(-c3ccc4c(c3)OCO4)ccc2n1 (stereo not drawn)	i
CC(N)Cc1c[nH]c2ccccc12 (stereo not drawn)	-12.2%
CCOCCCNC(=O)C(c1ccc(OC)cc1)N(Cc1cccs1)C(=O)CNC(C)=O (stereo not drawn)	-10.0%
CC[C@H]1OC(=O)C[C@@H](O)[C@H](C)[C@@H](OC2OC(C)C(O)C(N(C)C)C2O)[C@@H](CCN2CCCCC2)C[C@@H](C)C(=O)/C=C/C(C)=C/[C@@H]1CN1CCCCC1 (stereo partly drawn)	10.5%
O=C(Nc1ccc2c(N3CCOCC3)ncnc2c1)c1cccc(Cl)c1	i
CC(C)N1C[C@@H](COCc2ccccc2)[C@H](c2ccccc2)[S+]1(=O)[O-]	-5.0%
COc1cccc(-c2cccc(C(=O)N3CCN(C(=O)Cc4cccc(Cl)c4)CC3)c2)c1	i
CC1=C(O)C(=O)C=C2C1=CC=C1[C@@]2(C)CC[C@@]2(C)[C@@H]3C[C@](C)(C(=O)O)CC[C@]3(C)CC[C@]12C	4.42µM*!	CHIKV nsP2 cell=u;NSP2 full ctr=16.3µM*;Furin counter=u;nsP2 NS23 pep=4.61µM*;Papain cs=u;nsP2pro confirm=1.79µM*;HCV NS3 counter=20.6µM*
CCC(=O)OC1(C(=O)CCl)C(C)CC2C3CC(F)C4=CC(=O)C=CC4(C)C3(F)C(O)CC21C (stereo not drawn)	4.6%
Cc1cc(C)n2ncc(C(=O)Nc3ccccc3C)c2n1	3.1%
N#Cc1c(-c2ccccc2C(F)(F)F)nc2ccccc2c1NCc1ccc(-c2ccnc(C(F)(F)F)c2)cc1	-11.9%
C=C1C(=O)O[C@@H]2[C@H]1[C@H](O)C[C@]1(C)[C@@H](O)CC=C(C)[C@@H]21	u	CHIKV nsP2 cell=u;NSP2 full ctr=-6.9%;Furin counter=2.0%;nsP2 NS23 pep=-11.0%;Papain cs=-11.1%;nsP2pro confirm=-17.2%;HCV NS3 counter=i
C[N+](C)(C)CCOP(=O)([O-])OP(=O)(O)OC[C@H]1O[C@@H](n2ccc(N)nc2=O)[C@H](O)[C@@H]1O	-6.4%
Cc1cc(C)nc(NC(=S)N2CCN(c3cc(C(F)(F)F)nc4ccc(C(F)(F)F)cc34)CC2)c1	i
O=C(/C=C/c1ccc(O)c(O)c1)O[C@H]1[C@H](O)C[C@](O)(C(=O)O)C[C@H]1OC(=O)/C=C/c1ccc(O)c(O)c1	7.4%
CCOc1ccc(CCNC(=O)c2cc3ccccc3n2Cc2ccccn2)cc1OCC	7.94µM*
Cc1cc(C)nc(NC(=S)N2CCN(c3cc(Cl)cc(Cl)n3)CC2)c1	-5.8%
CCCOc1nccnc1NC1CCN(C(=O)c2cccnc2)CC1	i
O=C(Nc1cccc(Cc2ccccc2)n1)c1ccc(-c2cccc([N+](=O)[O-])c2)o1	10µM*	CHIKV nsP2 cell=47.9%;NSP2 full ctr=u;Furin counter=0.3%;nsP2 NS23 pep=-14.2%;Papain cs=-9.6%;nsP2pro confirm=u;HCV NS3 counter=i
SMILES	nsP2pro inh	others
Cc1ccc(CNC(=O)c2ccc(Cn3c(SCc4ccc(F)cc4)nc4cccnc43)cc2)o1	u	CHIKV nsP2 cell=-15.6%
CC1=CCC(O)C2(C)CCC3C(C)C(=O)OC3C12 (stereo not drawn)	-1.5%
CC(=O)Oc1ccccc1C(=O)O	-8.2%
CN1C(=O)NC(c2ccccc2Cl)C2=C1CCCC2=O (stereo not drawn)	-3.4%
C=CCN1CC[C@]23c4c5ccc(O)c4O[C@H]2[C@@H](OCCOCCOCCOCCOCCOCCOCCOC)CC[C@@]3(O)[C@H]1C5	1.7%
COc1cc(NS(=O)(=O)c2ccc(C)cc2)c(C(=O)Nc2nc(-c3ccccc3)cs2)cc1OC	i
O=C(C(NS(=O)(=O)c1ccc2[nH]c(=O)ccc2c1)c1cccc(C(F)(F)F)c1)N(Cc1ccco1)Cc1cccs1 (stereo not drawn)	7.94µM*	CHIKV nsP2 cell=142.1%;NSP2 full ctr=u;Furin counter=-0.6%;nsP2 NS23 pep=-21.5%;Papain cs=-19.2%;nsP2pro confirm=-19.8%;HCV NS3 counter=i
c1csc(CCNc2ncnc3ccc(-c4ccc5c(c4)OCO5)cc23)c1	-10.3%
Cc1cc(=O)oc2cc(CN(C)CC(C)N3CCOCC3)ccc12 (stereo not drawn)	-10.0%
CCCS(=O)(=O)NC[C@H]1C[C@@H]2CCN1C[C@@H]2c1cc(C(CC)CC)nc(-c2ccncc2)n1	-12.3%
Cc1ccccc1C(=O)Nc1ccc2c(c1)CCCN2C(=O)c1cccs1	41.3%
CC(=O)Nc1ccc(CC(=O)O)cc1	2.0%
COC1CCN(c2cc(-c3ccsc3)nc3c(C)noc23)CC1	i
COc1ccc(NC(=O)c2c(NC(=O)c3ccncc3)sc3c2CCC(C(C)(C)C)C3)cc1 (stereo not drawn)	-18.3%
O=C(NCc1cccs1)c1ccc(Cn2c(SCc3ccc(F)cc3)nc3cccnc32)cc1	22.8%
CCCOC(=O)c1ccccc1	-4.3%
CS(=O)(=O)c1ncc(N(Cc2ccccc2)Cc2ccco2)c(C(=O)Nc2cccc(C(F)(F)F)c2)n1	-4.8%
COc1ccc(-c2ccc(NC(=O)c3cccs3)cn2)cc1	u	CHIKV nsP2 cell=0.2%;NSP2 full ctr=u;Furin counter=-4.1%;nsP2 NS23 pep=-14.6%;Papain cs=-3.8%;nsP2pro confirm=-6.5%;HCV NS3 counter=u
